Assay results from PubChem BioAssay.
Values without a mark were called inactive. Where a call stands in place of a potency, no number is given. For some assays here: Potency and affinity values are given separately. Calls of active or inactive are those of the source. Unless noted, how the calls were made is not given here.

What was measured:
[1] = antimalarial activity against Dd2 strain (AID 2302;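 active means growth inhibition above 50% at the single 2 µM test dose, taken to imply half-maximal potency below 2 µM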); conditions: P. falciparum Dd2 in RBCs, LDH growth readout, 72 h; at 2 µM; active compounds read high
[2] = human hepatoma cell viability loss – ATP luminescence, cytotoxicity control for P. falciparum antimalarial project, primary screen (AID 2303;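 active means inhibition above 50%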); conditions: HepG2 viability, 24-48 h, at 10 µM, active compounds read high
[3] = target: L-lactate dehydrogenase (Plasmodium falciparum (isolate CDC / Honduras)) (UniProt Q27743); assay: PfLDH activity inhibition – cell lysate, 3D7 strain, counter-screen for P. falciparum growth inhibition project (AID 2304); conditions: P. falciparum 3D7 crude extract, LDH APAD/NBT absorbance; at 2 µM; active compounds read high
Chain of L-lactate dehydrogenase (Plasmodium falciparum (isolate CDC / Honduras)) (Q27743 whole entry, looked up): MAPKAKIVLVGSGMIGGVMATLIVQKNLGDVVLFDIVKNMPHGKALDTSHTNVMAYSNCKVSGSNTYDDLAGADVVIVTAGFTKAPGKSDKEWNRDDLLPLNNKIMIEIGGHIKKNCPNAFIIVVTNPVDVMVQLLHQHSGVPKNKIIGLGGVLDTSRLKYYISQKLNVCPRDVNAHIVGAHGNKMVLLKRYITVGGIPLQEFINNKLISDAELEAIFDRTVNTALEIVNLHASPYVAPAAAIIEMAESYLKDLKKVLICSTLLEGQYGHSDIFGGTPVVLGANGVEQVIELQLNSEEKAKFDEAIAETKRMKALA

[4] = inhibition of 3D7 malaria parasite growth – strain 3D7 (AID 2306); conditions: P. falciparum 3D7 erythrocytic growth, LDH absorbance, 72 h; at 2 µM; active compounds read high
[5] = target: Calcium-dependent protein kinase 1 (Plasmodium falciparum (isolate 3D7)) (UniProt P62344); assay: PfCDPK1 kinase inhibitors, biochemical, TCAMS library (AID 1159585; cut-off not given, nearly all actives have IC50 up to about 0.98 µM;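 further: inhibitors leave more ATP so luminescence rises with inhibition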); conditions: recombinant PfCDPK1, Kinase-Glo ATP depletion luminescence
Chain of Calcium-dependent protein kinase 1 (Plasmodium falciparum (isolate 3D7)) (P62344 whole entry, looked up): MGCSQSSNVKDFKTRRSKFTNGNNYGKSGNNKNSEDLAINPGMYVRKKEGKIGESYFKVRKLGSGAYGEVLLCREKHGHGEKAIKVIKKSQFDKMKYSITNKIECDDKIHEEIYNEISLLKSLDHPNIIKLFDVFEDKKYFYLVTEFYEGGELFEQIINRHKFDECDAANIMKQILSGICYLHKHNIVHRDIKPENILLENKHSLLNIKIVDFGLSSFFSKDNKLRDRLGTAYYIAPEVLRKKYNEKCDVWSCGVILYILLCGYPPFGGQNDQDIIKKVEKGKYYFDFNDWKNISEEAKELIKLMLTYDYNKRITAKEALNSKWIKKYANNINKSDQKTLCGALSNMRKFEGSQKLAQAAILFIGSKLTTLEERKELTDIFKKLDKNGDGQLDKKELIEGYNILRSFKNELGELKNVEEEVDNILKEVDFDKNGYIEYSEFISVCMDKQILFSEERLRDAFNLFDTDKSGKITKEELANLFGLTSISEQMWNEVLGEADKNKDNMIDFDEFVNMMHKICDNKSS

[6] = target: Plasmodium falciparum protein kinase 6 (PK6, PF3D7_1337100) (UniProt Q8IDW1); assay: PfPK6 kinase inhibitors, biochemical, TCAMS library (AID 1159586); conditions: recombinant PfPK6, Kinase-Glo ATP depletion luminescence
Chain of Plasmodium falciparum protein kinase 6 (PK6, PF3D7_1337100) (Q8IDW1 1-305): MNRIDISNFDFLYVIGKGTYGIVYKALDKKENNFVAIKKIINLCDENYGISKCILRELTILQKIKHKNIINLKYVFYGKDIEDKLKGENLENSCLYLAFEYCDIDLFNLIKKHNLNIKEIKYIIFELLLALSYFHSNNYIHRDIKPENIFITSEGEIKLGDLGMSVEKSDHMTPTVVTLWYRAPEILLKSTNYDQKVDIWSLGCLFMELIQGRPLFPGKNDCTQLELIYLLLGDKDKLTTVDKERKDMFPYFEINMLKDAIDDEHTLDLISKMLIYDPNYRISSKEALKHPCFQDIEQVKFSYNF

[7] = target: Protein kinase 7 (PK7), Plasmodium falciparum 3D7 (PF3D7_0213400) (UniProt Q7YTF7); assay: inhibition of Plasmodium PK7 catalytic activity – biochemical, TCAMS antimalarial set, Kinase-Glo luminescence (AID 1159587); conditions: recombinant PfPK7, Kinase-Glo ATP depletion luminescence
Chain of Protein kinase 7 (PK7), Plasmodium falciparum 3D7 (PF3D7_0213400) (Q7YTF7 1-343): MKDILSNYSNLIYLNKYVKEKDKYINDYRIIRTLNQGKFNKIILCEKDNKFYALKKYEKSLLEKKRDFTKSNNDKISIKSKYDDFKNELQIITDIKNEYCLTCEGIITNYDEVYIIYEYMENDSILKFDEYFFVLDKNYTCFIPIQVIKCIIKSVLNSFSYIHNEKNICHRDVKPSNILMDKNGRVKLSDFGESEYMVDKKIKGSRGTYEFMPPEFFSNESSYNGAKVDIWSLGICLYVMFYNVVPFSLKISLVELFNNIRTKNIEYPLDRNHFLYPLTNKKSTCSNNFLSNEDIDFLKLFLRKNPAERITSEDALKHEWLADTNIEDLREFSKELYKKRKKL

[8] = target: Calcium-dependent protein kinase 4 (Plasmodium falciparum (isolate 3D7)) (UniProt Q8IBS5); assay: PfCDPK4 kinase inhibitors, biochemical, TCAMS library (AID 1159588; cut-off not given, nearly all actives have IC50 up to about 0.91 µM); conditions: recombinant PfCDPK4, Kinase-Glo ATP depletion luminescence
Chain of Calcium-dependent protein kinase 4 (Plasmodium falciparum (isolate 3D7)) (Q8IBS5 whole entry, looked up): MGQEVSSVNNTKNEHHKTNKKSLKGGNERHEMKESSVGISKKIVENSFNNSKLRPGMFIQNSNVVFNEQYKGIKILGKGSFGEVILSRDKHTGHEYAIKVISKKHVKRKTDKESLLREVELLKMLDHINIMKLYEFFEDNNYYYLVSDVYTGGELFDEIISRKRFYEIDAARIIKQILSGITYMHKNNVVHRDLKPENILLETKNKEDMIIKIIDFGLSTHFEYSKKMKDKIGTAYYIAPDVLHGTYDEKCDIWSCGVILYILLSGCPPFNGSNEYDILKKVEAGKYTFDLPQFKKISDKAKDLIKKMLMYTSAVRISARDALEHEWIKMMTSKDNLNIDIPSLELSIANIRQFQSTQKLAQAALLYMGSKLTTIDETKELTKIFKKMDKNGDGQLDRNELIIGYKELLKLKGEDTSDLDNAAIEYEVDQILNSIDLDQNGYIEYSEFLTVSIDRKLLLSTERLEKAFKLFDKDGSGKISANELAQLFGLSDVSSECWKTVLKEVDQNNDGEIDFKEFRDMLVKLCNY

SMILES | growth inhibition [1] | inhibition [2] | inhibition [3] [%] | growth inhibition [4] | outcome [5] | outcome [6] | outcome [7] | outcome [8]
Cc1c(Cc2ccc(F)cc2)c(Cl)nc2nc(N)nc(N)c12 | 1% | 66% (active) | -2 | 92% (active) | inactive | inactive | inactive | inactive
Cc1cccc(NC(=O)NCc2ccccc2)n1 | 2% | 14% | -2 | 97% (active) | inactive | inactive | inactive | inactive
COc1ccc(NC(=O)/C=C/c2cc(Br)ccc2F)cc1OCCN(C(C)C)C(C)C | 14% | 22% | -3 | 100% (active) | inactive | inactive | inactive | inactive
O=C(Nc1ccc(OC2CCN(Cc3ccc(F)cc3)CC2)c(Cl)c1)c1ccoc1 | 90% (active) | -2% | 2 | 89% (active) | inactive | inactive | inactive | inactive
Cc1cc(N[C@@H](CC(C)C)C(=O)NCCc2ccccc2)nc(NCC2CCCCC2)n1 | 65% (active) | 19% | -1 | 97% (active) | inactive | inactive | inactive | inactive
COc1ccc(Nc2cc(C)nc(NCc3ccc4c(c3)OCO4)n2)cc1 | 78% (active) | 26% | -2 | 99% (active) | inactive | inactive | inactive | inactive
CCCC(=O)c1cnc2c(I)cccc2c1Nc1ccccc1C | 26% | 7% | 4 | 90% (active) | inactive | inactive | inactive | inactive
Cc1cccc(C)c1CNc1ccnc2cc(Br)ccc12 | 99% (active) | 24% | -3 | 95% (active) | inactive | inactive | inactive | inactive
COC(=O)c1ccc2c(c1)nc(Nc1cccc(F)c1)n2CC(O)c1ccccn1 (stereo not given) | 96% (active) | -7% | -1 | 99% (active) | inactive | inactive | inactive | inactive
CCCCOc1ccc(-n2c(Nc3ccccc3)nc3cc(S(N)(=O)=O)ccc32)cc1 | 72% (active) | 0% | -6 | 90% (active) | inactive | inactive | inactive | inactive
FC(F)(F)c1cccc(Nc2nc(-c3ccccc3)nc3ncccc23)c1 | 97% (active) | 17% | -1 | 97% (active) | inactive | inactive | inactive | inactive
Cc1ccc(Nc2nc(NN=Cc3cc4c(cc3Br)OCO4)nc(Nc3ccc([N+](=O)[O-])cc3)n2)cc1C | 89% (active) | 23% | -2 | 100% (active) | inactive | inactive | inactive | inactive
CCN1CCN(c2cc(C)c3cc(NC(=O)c4ccc(OC)c(OC)c4)ccc3n2)CC1 | 23% | 28% | 1 | 90% (active) | inactive | inactive | inactive | inactive
CCc1ccc(NC(=O)c2ccc(CN3CCCN(CCC(C)C)CC3)cc2)cc1 | 25% | 48% | -7 | 96% (active) | inactive | inactive | inactive | inactive
COC(=O)c1cccc(CNCc2cccc(-c3cccc(-c4nc5c(C)cccc5[nH]4)c3)c2)c1 | 47% | -1% | 3 | 101% (active) | inactive | inactive | inactive | inactive
O=C(/C=C/c1ccc(C(F)(F)F)cc1)NCCCCCN1CCN(C(=O)Nc2ccc(F)c(Cl)c2)CC1 | -6% | 35% | -2 | 89% (active) | inactive | inactive | inactive | inactive
COc1cccc(C(=O)NCc2n[nH]c(=S)n2-c2ccc(Cl)c(Cl)c2)c1 | 100% (active) | -1% | 5 | 102% (active) | inactive | inactive | inactive | inactive
CCN(CC)CCN(CCN(CC)CC)c1ccc2c(c1)Sc1c(Cl)ccc(Cl)c1S2 | 94% (active) | 31% | -5 | 98% (active) | inactive | inactive | inactive | inactive
CCOc1ccc(S(=O)(=O)N(C)c2ccc(OCC(=O)Nc3nccs3)cc2)cc1 | 4% | 8% | 3 | 95% (active) | inactive | inactive | inactive | inactive
COc1ccccc1N=C1SC(=Cc2cn(CC(=O)N3CCCc4ccccc43)c3ccccc23)C(=O)N1C1CCCCC1 | 99% (active) | 10% | 2 | 100% (active) | inactive | inactive | inactive | inactive

SMILES | growth inhibition [1] | inhibition [2] | inhibition [3] [%] | growth inhibition [4] | outcome [5] | outcome [6] | outcome [7] | outcome [8]
O=C(Nc1ccc(OC2CCN(Cc3ccc(F)cc3)C2)c(Cl)c1)c1ccoc1 (stereo not given) | 90% (active) | 13% | 2 | 90% (active) | inactive | inactive | inactive | inactive
CCNc1cc(C(=O)N[C@@H](Cc2ccccc2)[C@H](O)CNC2CCC(C)(C)C2)cc(N2CCCCS2(=O)=O)c1 (stereo not given in full) | 98% (active) | 3% | 6 | 96% (active) | inactive | inactive | inactive | inactive
O=C(NC1CC1)c1ccc(N2CCN(Cc3ccc(Cl)cc3)CC2)nc1 | 81% (active) | 16% | 3 | 84% (active) | inactive | inactive | inactive | inactive
CCN(CC)CCCN(C(=O)Nc1ccc(C#N)cc1)c1nc(-c2ccc(F)cc2)cs1 | 68% (active) | 36% | 0 | 99% (active) | inactive | inactive | inactive | inactive
O=C(/C=C/c1ccc(Cl)c(Cl)c1)NCCCCCN1CCC(c2c[nH]c3cc(O)ccc23)CC1 | 2% | 32% | 3 | 101% (active) | inactive | inactive | inactive | inactive
COc1ccc(CCN(C)CCCCNC(=O)c2ccc(NC(=O)c3ccc(Cl)cc3)cc2)c(OC)c1 | 0% | 12% | 4 | 87% (active) | inactive | inactive | inactive | inactive
COc1nc2c(CCN3CCC(NCc4ccc5c(c4)NC(=O)CO5)CC3)c(Cl)cnc2cc1F | 21% | 15% | 6 | 99% (active) | inactive | inactive | inactive | inactive
COc1ccc2c(NN=Cc3cccc(F)c3)cc(C)nc2c1 | 100% (active) | 17% | -4 | 101% (active) | inactive | inactive | inactive | inactive
O=C(/C=C/c1ccc(Cl)c(Cl)c1)NCCCCCN1CCC(NC(=O)Nc2cc(Cl)nc(Cl)c2)CC1 | 2% | 4% | -8 | 102% (active) | inactive | inactive | inactive | inactive
Cc1c(C(=O)Nc2cc(Sc3ccc(F)cc3)cc([N+](=O)[O-])c2)sc2ncn(Cc3ccccc3F)c(=O)c12 | 45% | 2% | 5 | 98% (active) | inactive | inactive | inactive | inactive
CN1CCC(C(=O)Nc2cccc(-c3ccc(-c4nc5ccccc5[nH]4)cc3)c2)CC1 | 15% | 7% | 5 | 82% (active) | inactive | inactive | inactive | inactive
COc1ccc(NC(=O)Nc2cccc(-c3cccc(-c4nc5c(C)cccc5[nH]4)c3)c2)cc1 | 43% | -1% | 2 | 101% (active) | inactive | inactive | inactive | inactive
COc1cccc(CCNCCCCCCNCCc2ccc(Cl)cc2)c1 | 3% | 32% | -1 | 100% (active) | inactive | inactive | inactive | inactive
S=C(Nc1cccc(Cl)c1)NC1CCN(c2ccnc3cc(Cl)ccc23)C1 (stereo not given) | 89% (active) | 16% | -3 | 100% (active) | inactive | inactive | inactive | inactive
N#Cc1cccc(/C=C/C(=O)NC2CCC(CCN3CCc4ccc(-c5cnccn5)cc4CC3)CC2)c1 (stereo not given) | 47% | 22% | -1 | 93% (active) | inactive | inactive | inactive | inactive
CCc1cn(C)c2c(N3CCCC3=O)cc(C(=O)N[C@@H](Cc3ccccc3)[C@H](O)CNC(C)(C)c3cccc(C(F)(F)F)c3)cc12 | 97% (active) | 22% | 0 | 97% (active) | inactive | inactive | inactive | inactive
Cc1[nH]c(C)c(-c2ccc(-c3cccc(C(F)(F)F)c3)nc2)c(=O)c1Br | 96% (active) | 28% | -4 | 97% (active) | inactive | inactive | inactive | inactive
Cc1[nH]c(C)c(C2CCC(c3ccc(Cl)cc3)CC2)c(=O)c1Cl (stereo not given) | 97% (active) | 37% | -9 | 98% (active) | inactive | inactive | inactive | inactive
COc1ccc2nccc(N3CCC(CCNCc4ccc5c(n4)NC(=O)CO5)CC3)c2n1 | 72% (active) | 19% | -7 | 101% (active) | inactive | inactive | inactive | inactive
CCCC(C)Nc1nc(C)cc(N[C@@H](Cc2ccccc2)C(=O)Nc2ccc(OC)cc2)n1 (stereo not given in full) | 72% (active) | 24% | -1 | 100% (active) | inactive | inactive | inactive | inactive
